Assay outcomes (PubChem BioAssay)
USP30 block = inhibitors of human USP30 deubiquitinase; purified USP30, Ub-rhodamine cleavage fluorescence; Q70CQ3; inhibition, % at 25 µM; 47,000 compounds, 5.3% hits
Target sequence (Q70CQ3 whole entry, looked up): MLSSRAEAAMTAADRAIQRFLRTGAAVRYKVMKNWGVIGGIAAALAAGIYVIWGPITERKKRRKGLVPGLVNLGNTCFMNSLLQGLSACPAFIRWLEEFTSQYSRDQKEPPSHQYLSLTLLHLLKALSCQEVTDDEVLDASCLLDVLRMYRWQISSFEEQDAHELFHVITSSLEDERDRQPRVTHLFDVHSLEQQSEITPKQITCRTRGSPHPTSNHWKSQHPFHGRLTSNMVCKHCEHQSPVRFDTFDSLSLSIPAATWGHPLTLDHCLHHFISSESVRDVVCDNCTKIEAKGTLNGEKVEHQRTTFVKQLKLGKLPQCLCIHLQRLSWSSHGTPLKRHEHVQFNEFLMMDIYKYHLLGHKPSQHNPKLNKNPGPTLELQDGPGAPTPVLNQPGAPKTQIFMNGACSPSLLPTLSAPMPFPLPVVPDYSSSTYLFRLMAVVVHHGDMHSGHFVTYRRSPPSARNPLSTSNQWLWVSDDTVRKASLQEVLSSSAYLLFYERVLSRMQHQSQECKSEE
USP28 inh = human USP28 deubiquitinase inhibition; Q96RU2; inhibition, % at 25 µM; purified USP28, Ub-rhodamine cleavage fluorescence, 30 min; 47,000 compounds, 3% hits; AID 1645857
OTUD3 block = inhibitors of human OTUD3 deubiquitinase. Q5T2D3. purified OTUD3, Ub-rhodamine fluorescence, 2 h. inhibition, % at 25 µM. 47,000 compounds, 0.7% hits. AID 1645858
USP17 inh = blocks human USP17 ubiquitin-rhodamine cleavage | A8MUK1 | purified USP17, Ub-rhodamine cleavage fluorescence, 3 h | inhibition, % at 50 µM | 47,000 compounds, 6.5% hits
* = called active by the depositor; i = inactive; . = no result shown. Shown are actives, neighbours in structure and some others; about 11% of the full set was active somewhere. Cut-off read from the data, not from the text of the source: active = inhibition above about 30%; inactive = the rest.

SMILES	USP30 block	USP28 inh	OTUD3 block	USP17 inh
O=C(CSc1nnc2ccc(-c3ccccc3)nn12)Nc1ccc(F)cc1	34.2*	-3.6	9.9	43.1*
O=C(CCCn1c(=O)c2ccccc2n(Cc2ccc(F)cc2)c1=O)NCc1ccco1	0.6	-2.3	-3.1	3.3
CC(=O)N1CCc2cc(S(=O)(=O)NC(CC(C)C)C(=O)N3CCC(Cc4ccccc4)CC3)ccc21 (centres undefined)	-1.4	6.5	-5.4	-1.4
CN(Cc1ccccc1)S(=O)(=O)c1ccc(NC(=O)c2ccc(Cl)cc2)cc1	31.1*	-3.7	-1.1	15.5
CCCc1cc(=O)oc2cc(OCC(=O)NCc3ccccn3)ccc12	60.0*	17.2	14.9	61.2*
CN(C)CCNC(=O)c1ccc(N2CCc3ccccc32)s1	-47.7	19.0	-14.5	-1.2
CCOc1ccc(-n2c(=O)c3sccc3n(CC(=O)Nc3cccc(C)c3)c2=O)cc1	-0.3	-3.3	2.4	1.1
CCOc1cccc(-c2noc(-c3nn(-c4cccc(C)c4)ccc3=O)n2)c1	-2.5	-6.8	0.1	1.5
COc1ccc(NC(=O)C2C3C=CC4(O3)C2C(=O)N(CCc2ccccc2)C4C(=O)NC2CCCCC2)cc1 (centres undefined)	55.7*	7.3	22.3	34.6*
Clc1ccc2c(Nc3ccc4c(c3)OCO4)ccnc2c1	52.7*	43.4*	9.9	55.7*
Cc1ccc(-n2nnc(C(=O)Nc3ccc(F)cc3)c2C)cc1C	14.3	1.6	-0.9	0.1
O=C(Cn1c(=O)n(Cc2ccncc2)c(=O)c2ncccc21)Nc1cccc(F)c1	1.2	4.1	1.7	-2.0
O=C(Nc1ccccc1Cl)c1csc(Cc2c(Cl)cccc2Cl)n1	48.1*	10.0	20.0	37.5*
Cn1c(NC(=O)C2CCCCC2)c(-c2cccc(Cl)c2)c(=O)c2ccccc21	29.0	16.5	17.4	16.9
Cc1cccc(NS(=O)(=O)c2cc3[nH]c4c(c3cc2C)C(=O)CC(C)(C)C4)c1	20.2	4.0	-4.3	36.4*
Cc1nc(Nc2ncc(C)s2)cc(C2CN(C(=O)Cc3ccccc3)CCO2)n1 (centres undefined)	54.6*	26.2	13.0	38.4*
COc1ccccc1NC(=O)CC1C(=O)N(Cc2ccc(C)cc2)c2nc3ccccc3n21 (centres undefined)	13.4	7.9	0.7	11.6
CCN1CCc2c(sc(NC(=O)CSc3ccc(Cl)cc3)c2C(N)=O)C1	28.4	15.0	-3.1	34.1*
CCOc1ccc(NC(=O)CCn2ccc(=O)[nH]c2=O)cc1OCC	-17.6	-13.6	7.9	-22.3
Cn1cc(-c2noc(Cc3cccc(C(F)(F)F)c3)n2)ccc1=O	17.5	79.1*	7.3	8.9
O=c1ccc(-c2noc(CCc3c[nH]c4ccccc34)n2)c[nH]1	-93.1	42.4*	-24.6	-28.0
COc1ccc(NC(=O)COc2ccc(C#N)cc2)cc1OC	2.6	-8.1	-6.5	-0.5
COc1ccc(NC(=O)Nc2ccc(CCc3nc4ccccc4[nH]3)cc2)c(OC)c1	76.3*	28.4	15.7	59.4*
O=C1CC(O)C(O)c2cccc(O)c21 (centres undefined)	-4.2	34.1*	26.1	90.5*
Cc1c(C)n(-c2ccccc2)c2ncn(CC(=O)NCc3ccc(N(C)C)cc3)c(=O)c12	-6.0	-5.9	0.0	-1.5
SMILES	USP30 block	USP28 inh	OTUD3 block	USP17 inh
COc1ccc(-c2cc(-c3ccc(O)cc3)nc(N)c2C#N)cc1OC	49.6*	72.9*	20.4	45.8*
O=C(COc1ccccc1)N1CCC2(CC1)NC(=O)N(Cc1ccc(Cl)cc1)C2=O	-17.7	-13.6	-17.3	.
O=C(CSc1cn(Cc2ccccc2Cl)c2ccccc12)N1CCOCC1	37.0*	18.1	1.3	14.2
COc1ccc(S(=O)(=O)c2c(C)c(C)n(C(C)C)c2NC(=O)c2ccccc2F)cc1	-13.1	0.3	-9.9	30.8*
O=C(Cn1c(=O)n(CCC(=O)NC2CCCC2)c(=O)c2ccccc21)Nc1ccccc1F	19.1	3.0	10.3	14.0
CS(=O)(=O)NC1CCCN(c2cc(N3CCCC3)ncn2)C1 (centres undefined)	6.0	7.7	12.2	-4.7
O=C(NCc1ccc(Cl)c(Cl)c1)c1cc(S(=O)(=O)N2CCC3(CC2)OCCO3)ccc1F	21.7	35.7*	5.9	1.3
COc1ccc(CC(=O)Nc2cc(-c3ccccn3)no2)cc1	-0.4	-0.2	-7.2	-16.9
Cc1cccc2c1NC(=O)[C@]21N2CCC[C@H]2[C@@H](C(=O)c2cc3ccccc3o2)[C@]12C(=O)Nc1ccccc12	-464.3	-89.9	-115.3	-78.1
CN1C(=O)c2ccccc2C(C(=O)Nc2nc3ccccc3s2)C1c1cccs1 (centres undefined)	-15.1	-8.5	-0.6	37.2*
COc1ccccc1CNc1ccc(S(=O)(=O)Nc2ccccc2)cc1[N+](=O)[O-]	4.2	12.6	0.0	0.2
COc1ccc(CC(=O)NC2CC(=O)N(c3ccc(F)cc3)C2)cc1OC (centres undefined)	-6.8	-4.7	-4.4	-17.3
Cc1csc(-c2[nH]ncc2-c2ccsc2)n1	23.5	34.2*	11.2	13.4
CC(OC(=O)c1ccc2c(c1)OCO2)C(=O)Nc1ccccc1-c1ccccc1 (centres undefined)	-1.2	6.5	13.2	4.1
O=C(Nc1ccc(F)c(Cl)c1)C1CN(C(=O)c2cnccn2)C1	.	.	-8.3	-24.3
COc1cccc(NC(=O)CSc2ncnc3c2sc2nc(CC(C)C)c4c(c23)CCC4)c1	.	.	-8.7	-11.0
Cc1ccc(NC(=O)N2C[C@@H]3c4nccn4-c4ccccc4[C@@H]3C2)cc1	0.3	-18.0	-8.6	-14.6
CCc1cc(C(=O)N2CCC3(CC(Nc4cc(C)ncn4)C3)C2)on1 (centres undefined)	.	.	-7.3	-9.3
O=C(NCCc1ccc(Cl)cc1)c1ccc(CNS(=O)(=O)c2ccccc2)cc1	83.8*	59.7*	16.9	0.7
Cc1cc(C)c(S(=O)(=O)N2CCC(C(=O)OC(C)C(=O)Nc3ccccc3-c3ccccc3)CC2)c(C)c1 (centres undefined)	-3.7	2.7	6.8	-1.7
COc1ccc2cc(CCNC(=O)C3(c4ccc(Cl)cc4)CCCC3)c(=O)[nH]c2c1	9.3	7.5	4.8	43.4*
COc1ccc(NC(=O)c2nc3n(n2)-c2ccccc2S(=O)(=O)N3)cn1	i	-243.6	-199.8	-174.4
Cc1nc(-c2ccc3c(c2)nnn3CCN2CCOCC2)no1	20.4	16.2	40.8*	5.8
O=C(Nc1ccc(F)cc1)c1noc2c1CCc1sccc1-2	3.3	6.4	1.7	35.8*
Cc1ccc(CSc2nnc(C3CCNCC3)o2)cc1	19.1	32.4*	11.8	-5.5
COc1ccc(NC(=O)c2ccccc2OCC(=O)Nc2ccccc2C(F)(F)F)c(C)c1	-0.8	-0.9	1.3	78.7*
CCc1cc(=O)n(CC(=O)Nc2ccc3c(c2)OCCO3)c2c1c(C)nn2-c1ccc(C)cc1	31.9*	16.9	14.5	31.2*
